According to PMC5540273 (PLoS ONE, 2017):

System: T1, PIK4CB
T1 construct: gene PI4KB
Details: concentration: 1 μM, replicates: in singlicate; n = 1
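Note: KINOMEscan kinase panel screen.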

Row | Structure (SMILES) | %Inh
1 | c1ccc(-c2ccnc3[nH]ccc23)cc1 [SB-693578] | 4%
2 | O=C(Nc1n[nH]c2nc(-c3cccs3)c(Br)cc12)C1CCCC1 [SB-743341] | 33%
3 | CN1c2ccc(-c3ccc(C(N)=O)cc3)cc2-c2[nH]ncc2S1(=O)=O | 0%
4 | Fc1ccc(-c2nc3n(c2-c2ccncc2)CCS3)cc1 [GI98581] | 0%
5 | CCc1ccc(-c2ccc3c(c2)-c2n[nH]cc2S(=O)(=O)N3C)cc1 | 0%
6 | COC(=O)c1cccc(NC(=O)NC2CCN(c3ccnc(Nc4ccc(F)cc4)n3)C2)c1 (stereo not shown) [GSK1379725] | 6%
7 | COc1cccc(CNC(=O)NC2CCN(c3ccnc(Nc4ccc(F)cc4)n3)C2)c1 (stereo not shown) [GSK1379723] | 11%
8 | CNc1cc(-c2ccc3c(N)n[nH]c3c2)nc(N)n1 [GSK2224810] | 11%
9 | Cc1ccc(NC(=O)Nc2ccccc2F)cc1-c1ccc(C(=O)Nc2ccncc2)cc1 [GSK1398477] | 0%
10 | CS(=O)(=O)Cc1ccc(Nc2nccc(-c3c(-c4cccc(NC(=O)C5CCCCC5)c4)nn4ncccc34)n2)cc1 [GSK350559] | 45%
11 | Cc1cccc2c(-c3ccncn3)c(-c3ccc(F)cc3)nn12 [GW515532] | 0%
12 | Cc1ccc(NC(=O)c2ccc(Cl)cc2)cc1-c1ccc(C(=O)Nc2ccncc2)cc1 [GSK1398467] | 0%
13 | COc1ccc(CSc2nnc(-c3ccc4c(c3)CCO4)o2)cc1 | 0%
14 | Cc1ccccc1-c1cc(-c2c[nH]nc2-c2ccccn2)ccn1 [GW680061] | 0%
15 | COC(=O)C(Cc1ccccc1)NC(=O)NC1CCN(c2ccnc(Nc3ccc(F)cc3)n2)C1 (stereo not shown) [GSK1379714] | 7%
16 | COc1ccc2cc(-c3nc(-c4ccccc4C(C)C)[nH]c3-c3ccncc3)ccc2c1 [SB-660566] | 0%
17 | Nc1cccc(-c2ccc3c(N)n[nH]c3c2)n1 [GSK2192730] | 30%
18 | O=C1NC(=O)C(c2ccc(Cl)cc2)=C1Nc1ccc(O)cc1 [SB-340867] | 13%
19 | CCn1c(-c2c(N)noc2C)nc2cnccc21 [SB-737856] | 0%

Row | Structure (SMILES) | %Inh
20 | COC(=O)c1cccc(NC(=O)NC2CCN(c3ccnc(Nc4ccc(OC)cc4)n3)C2)c1 (stereo not shown) [GSK1379746] | 21%
21 | Cc1ccc(NC(=O)Nc2ccc(Cl)cc2)cc1-c1ccc(C(=O)Nc2ccncc2)cc1 [GSK1398472] | 5%
22 | COc1ccc(Nc2nccc(N3CCC(NC(=O)c4cc5ccccc5s4)C3)n2)cc1 (stereo not shown) [GSK1379738] | 19%
23 | CC(=O)c1cccc(NC(=O)NC2CCN(c3ccnc(Nc4ccc(F)cc4)n3)C2)c1 (stereo not shown) [GSK1379710] | 31%
24 | Cc1ccccc1Cn1ccn2c(=O)cc(N3CCOCC3)nc12 [GSK2269905] | 9%
25 | CS(=O)(=O)CCNCc1nc(-c2ccc3ncnc(Nc4ccc5c(cnn5Cc5ccccc5)c4)c3c2)cs1.Cl.Cl [GW569716] | 59%
26 | O=C1NC(=O)C(c2ccc(Cl)cc2)=C1Nc1cccc(Cl)c1 [SB-317651] | 8%
27 | Cc1ccc(-c2nc(Nc3ccncc3)c3ccccc3n2)s1 [GSK189015] | 5%
28 | Cc1ccc(NC(=O)Nc2ccc(Cl)c(C(F)(F)F)c2)cc1-c1ccc(C(=O)Nc2ccncc2)cc1 [GSK1398470] | 0%
29 | Cn1cncc1-c1cc2c(Nc3ccc(OCc4ccccc4)cc3)ncnc2cn1 [GW281179] | 0%
30 | COc1ccc(CSc2nnc(-c3ccc4ncsc4c3)o2)cc1C(F)(F)F | 0%
31 | O=C(Nc1n[nH]c2cc(-c3ccsc3)ccc12)C1CC1 [SB-732932] | 27%
32 | O=C(Nc1n[nH]c2nc(-c3cccs3)c(Br)cc12)C1CC1 [SB-735297] | 12%
33 | CNCc1ccc2nc(NC(=O)c3ccc(C(C)(C)C)cc3)cn2c1 | 19%
34 | Cc1c(Cn2c(C)c(C)n3c(=O)cc(N4CCOCC4)nc23)cccc1C(F)(F)F [GSK2328680] | 0%
35 | CC(C)c1ccc(O)cc1Nc1ccnc2ccc(C(F)(F)F)cc12 [GW482059] | 45%
36 | CSc1ccc(-c2nc3n(c2-c2ccncc2)CCC3)cc1 [SKF-105561] | 24%
37 | O=c1cc(N2CCOCC2)nc2n(Cc3ccccc3F)ccn12 [GSK2297428] | 0%
